For 93 compounds, activation results are on record in PubChem BioAssay AID1508602 (The Scripps Research Institute Molecular Screening Center, 2020).

SMILES strings stand for the structures. The campaign covered roughly 650,000 compounds. About 6,800 (1%) were called active. The list comes from a sample in which actives are over-represented; it also holds similar structures and randomly drawn compounds. A number with no mark means an inactive call. Rule as the data show it: active = activation above about 4.9%; inactive = the rest.

This test deals with G-protein coupled receptor 151 (Homo sapiens) (UniProt Q8TDV0). Nature of the test: activates the human receptor GPR151, primary screen, cell-based, PathHunter beta-arrestin, luminescence (AID 1508602).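 Also: 0% = median of compound wells and 100% = cells with positive control.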 Conditions: PathHunter beta-arrestin GPR151 cells, at 11.2 µM, active compounds read high.
Chain of G-protein coupled receptor 151 (Homo sapiens) (Q8TDV0 whole entry, looked up): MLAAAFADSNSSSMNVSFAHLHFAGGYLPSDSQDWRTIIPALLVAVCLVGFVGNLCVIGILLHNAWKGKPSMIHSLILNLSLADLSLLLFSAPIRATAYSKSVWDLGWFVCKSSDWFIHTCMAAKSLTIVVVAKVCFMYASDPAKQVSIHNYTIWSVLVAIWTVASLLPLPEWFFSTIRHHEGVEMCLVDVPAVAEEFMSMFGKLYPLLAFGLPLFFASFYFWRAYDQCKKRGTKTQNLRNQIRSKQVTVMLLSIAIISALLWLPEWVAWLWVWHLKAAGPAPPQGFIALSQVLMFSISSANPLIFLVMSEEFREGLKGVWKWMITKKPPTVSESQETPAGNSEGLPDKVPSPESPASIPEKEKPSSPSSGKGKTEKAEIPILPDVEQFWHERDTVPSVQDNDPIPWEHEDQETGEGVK
On to `COCCNC(=O)c1cnn2c(C)c(Cc3ccc(Cl)cc3)c(C)nc12`, for which the activation is 0.41%.

In the case of `O=C(Cc1ccc(Cl)cc1)NCc1nnnn1C1CCCCC1`, the activation is -1.64%.

In the case of `COCC(=O)Nc1c(I)c(C(=O)NCC(O)CO)c(I)c(C(=O)N(C)CC(O)CO)c1I` (stereo not drawn), the activation is 6.28% (active).

`CCCc1cc(=O)[nH]c2nnc(SCC(=O)Nc3cc(OC)ccc3OC)n12`: the activation is -0.547%.

Consider `Cc1cccc(-n2nc3c(c2NC(=O)CCC2CCCC2)CS(=O)(=O)C3)c1C`, for which the activation was -0.834%.

For the compound `COc1ccccc1C1CCCN1C(=O)C1CC(Cc2ccc(F)cc2)=NO1` (stereo not drawn), the activation is 1.31%.

For the compound `Cc1ccccc1C(=O)NNC(=O)c1ccc(NC(=O)C(C)C)cc1`, the activation was 1.54%.

Turning to `CCCOC1(C(F)(F)F)NC(=O)N(c2ccc(C(C)C)cc2)C1=O` (stereo not drawn), the activation is 10.8% (active).

As for `COc1ccc(S(=O)(=O)N(C)CC(=O)NCc2ccccn2)cc1C`, the activation is 2.7%.

In the case of `Cc1ccc(S(=O)(=O)Cn2nnnc2CN2CCN(c3ccccc3F)CC2)cc1`, the activation was 8.05% (active).

As to `COc1ccc([N+](=O)[O-])cc1N1C(=O)c2ccc(-c3nc4ccccc4c(=O)o3)cc2C1=O`, the activation was 2.31%.

With `CC(=O)NC(CC(=O)O)c1ccc(F)cc1` (stereo not drawn), the activation was 6.23% (active).

Take `FC(F)(F)c1cccc(CNc2ncnc3nc(N4CCOCC4)[nH]c23)c1`: the activation was 1.38%.

As for `CC(C)(C)OC(=O)N1CCC[C@H]1C(=O)c1cccnc1`, the activation is 0.241%.

Consider `O=C(Nc1ccc(F)c(F)c1)c1ccc(N2CC3CC(C2)c2cccc(=O)n2C3)c(NC(=O)c2ccc(Br)o2)c1` (stereo not drawn), for which the activation is 2.62%.

As to `C#CCOc1ccc(C=C2C(=O)NC(=S)NC2=O)cc1Cl`, the activation is -0.112%.

As to `CN(Cc1cccc(C(F)(F)F)c1)C(=O)CC1C(=O)NCCN1Cc1ccccc1` (stereo not drawn), the activation was -0.0176%.

Consider `OCc1ccccc1CNc1ccc(F)cc1`, for which the activation was 10.3% (active).

As to `COc1ccc(-c2nc3cc(Cl)ccc3c(=O)o2)cc1OC`, the activation was -0.243%.

With `CCOC(=O)c1cccc(NC(=O)/C=C/c2ccc(Cl)cc2)c1`, the activation was -0.517%.

As to `CC(=O)OCc1cn(-c2nonc2N)nn1`, the activation was 2.37%.

For the compound `CC1=C(C(=O)OCCOc2ccccc2)C(c2ccccc2F)NC(=O)N1` (stereo not drawn), the activation is -1.1%.

Turning to `Cc1nc(SCC(=O)Nc2cccc3ccccc23)n[nH]1`, the activation was -0.295%.

Turning to `CCc1nc2sc3c(c2c2nnc(SCC(=O)NCc4ccco4)n12)CCCC3`, the activation was -0.144%.

Regarding `c1cnc(Nc2nc(NCc3cccnc3)c3ncn(C4CCCCC4)c3n2)nc1`, the activation is -0.529%.

As to `Cc1c(Cl)cccc1-n1c(/C=C/c2cccc3ccccc23)nc2ccccc2c1=O`, the activation is 1.58%.

In the case of `COc1ccc(C(=O)C2CCCN(S(=O)(=O)c3cccc(C)c3)C2)c(C)c1` (stereo not drawn), the activation is 5.47% (active).

`COc1ccc(C=C(C#N)C#N)c(CSc2ccccn2)c1`: the activation is 5.44% (active).

`Cc1nc(C)c(-c2csc(Nc3ccc(Br)cc3)n2)s1`: the activation is -0.252%.

Take `COc1cc(C2C3=C(CC(C)(C)CC3=O)Nc3ccc4ncccc4c32)ccc1OC(C)=O` (stereo not drawn): the activation was -0.317%.

Turning to `COc1cc(OC)c(OC)cc1/C=N/N=C1\NC(=O)C(CC(=O)O)S1` (stereo not drawn), the activation was 0.825%.

For `N=C1CCCN1CC(=O)c1ccccc1`, the activation is 0.114%.

As for `O=C(c1ccccc1)N1CCN(C2CC(=O)N(c3cc(Cl)cc(Cl)c3)C2=O)CC1` (stereo not drawn), the activation is -0.358%.

As to `NC(=O)Cn1c(=O)n(CCCCC(=O)NCCc2ccccc2)c(=O)c2ccccc21`, the activation is -0.245%.

With `CCOC(=O)c1oc2ccc(C=O)c(Cl)c2c1C`, the activation was 0.651%.

For `COC1(C(F)(F)F)NC(=O)N(c2ccccc2)C1=O` (stereo not drawn), the activation is -1.06%.

On to `O=C(Nc1ccccc1)c1cnc(NCCN2CCOCC2)s1`, for which the activation is -2.52%.

With `CCCSc1nnc2c(n1)OC(c1cccc(Br)c1)Nc1ccccc1-2` (stereo not drawn), the activation is -0.594%.

Consider `COC(=O)C1=CN(Cc2ccc(Cl)cc2)C=C(C(=O)OC)C1c1cc(OC)c(O)c(OC)c1`, for which the activation was 8.56% (active).

With `CCn1c(COc2ccccc2OC)nnc1SCC(=O)NC`, the activation is 1.05%.

`CNC(=O)c1ccc(CN(c2ccc(C)c(C)c2)S(C)(=O)=O)cc1`: the activation is 0.29%.

As to `Cc1nc2ccccc2c(=O)n1-c1ccc(OC(F)(F)C(F)F)cc1`, the activation was -0.339%.

For the compound `CCC(C)(C)NC(=O)CN(C(=O)c1csnn1)c1cccc(C)c1C`, the activation is -1.04%.

`CCC1C(=O)NCCN1Cc1ccc2c(c1)CN(Cc1c[nH]c3ccccc13)CCO2` (stereo not drawn): the activation was 5.37% (active).

For the compound `CCOc1ccc(N2C(=O)C3C4C=CC(C5CC45)C3C2=O)cc1` (stereo not drawn), the activation is -1.25%.

In the case of `O=C(Nc1ccc2cn[nH]c2c1)c1ccc(F)cc1F`, the activation is -2.11%.

As to `COc1ccc(NC(=O)C2CCCN2C(=O)Nc2ccccc2)cc1` (stereo not drawn), the activation was 2.01%.

Turning to `O=C(N/N=C/c1ccc([N+](=O)[O-])cc1)c1cccc(I)c1`, the activation was -0.236%.

In the case of `CCC(C)Nc1nc2c(c(=O)[nH]c(=O)n2C)n1CC(O)COC(C)C` (stereo not drawn), the activation was 5.88% (active).

Take `CCCOc1ccccc1C1CC(=O)C2=C(C1)Nc1ccccc1N(C(C)=O)C2c1ccc(OC)cc1` (stereo not drawn): the activation was -0.237%.

As to `COc1ccc(C2Nc3ccccc3C(=O)N2c2ccc(C)cc2)cc1COc1ccc(Cl)cc1` (stereo not drawn), the activation was 2.56%.

`COc1ccc(N2C(=O)C(Cl)=C(Nc3ccc(C)cc3)C2=O)cc1`: the activation was 5.51% (active).

Regarding `O=C(CCCOc1ccc(Cl)cc1)NCc1ccco1`, the activation is -1.43%.

On to `CCCNC(=O)c1cc(NC2CCN(Cc3ccccc3)CC2)nc2ccccc12`, for which the activation was 0.365%.

Consider `O=CN1CCN(CCC(=O)Nc2ccccc2)CC1`, for which the activation is 5.13% (active).

With `Cc1ccc(-n2cc(-c3ccccc3)c3c(N4CC(C)OC(C)C4)ncnc32)cc1` (stereo not drawn), the activation was 7.76% (active).

For the compound `CCCOC(=O)COc1ccc2c(C)cc(=O)oc2c1`, the activation was -0.0136%.

As to `COc1ccc(OCC(=O)NCC(F)(F)F)c([N+](=O)[O-])c1`, the activation is 1.07%.

Regarding `CC(C)(C)NC(=O)C1CC(c2ccccc2Cl)=NO1` (stereo not drawn), the activation is 1.12%.

For `CC(C)n1c(Nc2ccc3ncccc3c2)nc2c(N)ncnc21`, the activation was 0.875%.

`Cn1c(=NC(=O)CN2C(=O)c3ccccc3C2=O)sc2cc(F)cc(F)c21`: the activation was 0.254%.

Turning to `COC(=O)c1cc(NC(=O)COc2ccc([N+](=O)[O-])cc2)cc(C(=O)OC)c1`, the activation was 5.49% (active).

On to `C=CCn1c(SCC(=O)Nc2nc(C)cs2)nnc1C(C)NC(=O)c1cccs1` (stereo not drawn), for which the activation was 0.0682%.

Turning to `Cc1cc(Cl)ccc1OCc1nc(-c2ccccc2)no1`, the activation is 1.48%.

Consider `O=C(c1ccc(Cl)cc1)N1CCCC1`, for which the activation is -0.435%.

In the case of `C=CCNC(=O)/C(=C/c1ccc(Cl)cc1)NC(=O)c1ccccc1`, the activation is 3.04%.

For the compound `Cc1ccc(S(=O)(=O)Cn2nnnc2CN2CCN(c3cccc(Cl)c3)CC2)cc1`, the activation is -0.91%.

As to `Cc1cccc(N(C)C(=O)C2CCCN(S(=O)(=O)c3c(C)noc3C)C2)c1` (stereo not drawn), the activation is 0.213%.

`CCOc1ccc(NC(=O)/C(C#N)=C\c2ccc(OC)cc2)cc1`: the activation is -0.986%.

`C=C(C)Cn1c(N2CCN(CCO)CC2)nc2c1c(=O)[nH]c(=O)n2C`: the activation is -0.406%.

Consider `O=C(CC12CC3CC(CC(C3)C1)C2)Nc1ccc2oc(=O)ccc2c1`, for which the activation is 6.05% (active).

`Nc1nnnn1/N=C\c1ccc(O)c(O)c1`: the activation was 0.149%.

As for `CCc1nnc(NC(=O)CSc2nc(C)cc(C)n2)s1`, the activation is -1.16%.

For `COc1cccc(C(=O)NC(=S)Nc2ccccc2OC)c1`, the activation was -0.111%.

With `COC(=O)CSc1nc2sc3c(c2c(=O)n1C1CCCCC1)CC(C)(C)OC3`, the activation is -0.897%.

In the case of `Cc1[nH]nc(Nc2cccc(C(F)(F)F)c2)c1[N+](=O)[O-]`, the activation was 0.158%.

`Cc1ccc(S(=O)(=O)N/N=C/c2ccc(N(C)C)c(Br)c2)cc1`: the activation was -1.16%.

For `CCOc1cc2c(cc1OCC)C(c1ccc3ccccc3c1)NCC2` (stereo not drawn), the activation was 5.53% (active).

Consider `COc1ccc(NC(=O)c2nn3c(C(F)(F)F)cc(-c4ccccc4)nc3c2Br)c(OC)c1`, for which the activation was 2.64%.

Take `Cc1cc(CN(C)Cc2nc(NCC3CCCO3)c3ccc(Cl)cc3n2)on1` (stereo not drawn): the activation is -0.552%.

Turning to `O=C(CN(CC1CCCO1)C(=O)CNS(=O)(=O)c1ccccc1)NC1CCCCC1` (stereo not drawn), the activation was 0.636%.

With `O=C1CCC(CCNCCOc2ccc(F)cc2)N1CCc1ccccc1` (stereo not drawn), the activation was -0.404%.

`COc1ccc(-c2cc(N)n(S(=O)(=O)c3ccccc3)n2)c(OC)c1`: the activation was 6.94% (active).

For the compound `CCn1c(NCc2ccccc2OC)nc2ccccc21`, the activation was -0.109%.

With `CCOC(=O)Nc1c(C(=O)OC)[nH]c2ccc(C)cc12`, the activation is -1.5%.

For the compound `COc1ccc(NC(=O)c2cc3cccc(OC)c3oc2=O)cc1OC`, the activation is -1.45%.

Regarding `O=C(NCc1ccccc1)N(CCN1CCCC1)Cc1cc2cc3c(cc2[nH]c1=O)OCO3`, the activation is -0.475%.

Regarding `Cc1ccc(NCc2ccccc2CO)cc1`, the activation was -5.47%.

Regarding `CCOCCCNC(=O)NC1CCN(c2nc3ccccc3s2)CC1`, the activation is 5.41% (active).

Regarding `COCCCNCc1c(C(=O)O)n(Cc2ccccc2F)c2cc(OC)ccc12`, the activation was 1.64%.

Regarding `CCc1nnc2n1N(C(C)=O)C(c1ccc3c(c1)CCCC3)=C(C(C)=O)S2`, the activation is 8.6% (active).

Turning to `CCOc1ccc(CCn2c(-c3ccccc3)cn3c4c(=O)n(C)c(=O)n(C)c4nc23)cc1OCC`, the activation is 0.226%.

For the compound `O=C(Cc1csc(SCc2cccc(Cl)c2)n1)NC1CCCC1`, the activation is -0.537%.
